Most compounds without a hit are left out; they make up all but 2.1% or so of the library.
aSyn 5UTR inh: MLPCN primary screen, SNCA 5' untranslated region; alpha-synuclein 5'UTR reporter, inhibitor activity; inhibition, % (tested at 7.5 µM); 300,000 tested, 0.82% active; AID 1813, 2009; in the data active = inhibition above about 60%;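 also: H4 neuroglioblastoma cells stably carrying SNCA 5'UTR luciferase fusion; 0% = DMSO wells and 100% = positive control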
EBV LMP1 NFkB: EBV LMP1-driven NF-kappaB luciferase reporter inhibitors, primary screen, cell-based, luminescence, single point | LMP1-induced NF-kappaB luciferase reporter cells | inhibition, % at 12.5 µM | 350,000 tested, 0.69% active; in the data active = inhibition above about 41%;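 also: 0% = neutral control wells and 100% = reference inhibitor control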
TRPM1 prom inh: inhibitors of MITF-dependent TRPM1 promoter reporter, primary screen, cell-based, SK-MEL-5, single point, luciferase. SK-MEL-5 TRPM1 promoter luciferase, 24 h. inhibition, % at 12.5 µM. 330,000 tested, 0.83% active. AID 488899, 2010;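 active = mean inhibition across replicates of 60% or more, whatever share of single replicates reaches that level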
Shn3 3UTR inh: reduction of Shn3 3'UTR firefly luciferase signal, primary screen, Schnurri-3 inhibitor project, cell-based, Clone20 osteoblasts, set 2 | inhibition, % at 12.5 µM | Clone20 osteoblast Shn3 3'UTR firefly luciferase, 24 h | 360,000 tested, 0.52% active;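 active = mean inhibition of at least 75% with every replicate also reaching 75%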;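 also: 0% = median of neutral control wells and 100% = pilot-screen positive control compound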
PAX8 inh HTS: inhibitors of PAX8-driven TPO luciferase reporter, primary screen, RMG-I cells, single concentration | SteadyGlo, 24 h | 360,000 tested, 1.2% active | AID 652154, 2013 | inhibition, % at 12.6 µM;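 active = mean replicate inhibition at least 60% with every replicate also reaching 60%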;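 also: luciferase light reporting Pax8 driven TPO promoter activity; plate controls were median of neutral control wells for no effect and mitoxantrone controls for full effect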
* hit, by the source's call; ? = inconclusive; / = no result shown.

SMILES | aSyn 5UTR inh | EBV LMP1 NFkB | TRPM1 prom inh | Shn3 3UTR inh | PAX8 inh HTS
C[C@@]12C(C[C@H](O)[C@@]34C[C@@H](CCC13)[C@@H](CO)C4=O)[C@](C)(C(=O)O)CC[C@@H]2O (some centres not stated) | / | / | / | -10.4 | 17.0
COc1cccc(C#Cc2ccc([C@@H]3[C@@H](CO)N(C(=O)c4ccccn4)[C@H]3C#N)cc2)c1 | / | / | / | / | -2.0
CCn1c(C)c(C)c2cc(C(=O)Nc3cccc(Cl)c3)ccc21 | -117.4 | 52.9* | -47.7 | -13.2 | /
Cc1ccc(C(=O)O/N=C/c2c(N3CCOCC3)n(C)c3ccccc23)cc1 | 77.4* | -11.0 | 6.8 | -12.0 | -27.8
COc1ccc(CN(C)C[C@@H]2OCCCC[C@@H](C)Oc3ccc(NC(=O)Nc4ccc(OC)cc4)cc3C(=O)N([C@@H](C)CO)C[C@H]2C)cc1 | / | / | / | / | -8.2
Cc1ccc(OCC(=O)Nc2ccc3c(c2)nc(CCN2CCN(C)CC2)n3C)cc1 | 105.3* | 11.9 | 3.0 | 1.5 | 1.0
CN1C(=O)c2cc(NC(=O)C3CCC3)ccc2OC[C@H]2O[C@@H](CC(=O)NCc3ccccc3F)CC[C@H]21 | / | / | / | / | 2.7
O=C(Cc1csc(Nc2nc(=S)[nH]c3ccccc23)n1)NCc1ccc(Cl)cc1 | -28.0 | -7.2 | 6.7 | 9.6 | /
COc1cccc(/C=N/Nc2ncnc3c2ncn3Cc2ccccc2)c1O | 101.9* | 78.3* | 58.6 | 90.2* | 52.0
CCCCc1ccc(S(=O)(=O)NCCc2ccncc2)cc1 | 4.7 | 2.7 | 10.5 | 42.0 | /
Cn1cccc1C(=O)OCC(=O)Nc1ccc2c(c1)OCO2 | -100.9 | 44.2* | -6.7 | -7.1 | -10.1
Cc1cc(N2CCN(c3nc(-c4ccc([N+](=O)[O-])cc4)cs3)CC2)c2ccccc2n1 | 65.7* | 15.4 | -2.4 | 35.9 | 28.5
COc1ccccc1S(=O)(=O)N(C)C[C@@H]1OCc2ccccc2-c2c(n(C)c3ccccc23)C(=O)N([C@H](C)CO)C[C@H]1C | / | / | / | / | 16.6
N=c1c2c(n(Cc3ccc(F)cc3)c3c1CCC3)CCCC2 | 11.1 | 2.2 | 32.6 | 51.5 | 68.8*
Cc1ccc(C(=O)c2cc([N+](=O)[O-])ccc2N2CCOCC2)cc1C | 16.8 | 5.4 | 9.8 | -15.2 | 18.5
CN(C)c1ccc(/C=N/NC(=O)c2cccc(C(=O)N/N=C/c3ccc(N(C)C)cc3)n2)cc1 | -3.1 | -0.5 | -25.4 | -41.0 | -20.7
O=[N+]([O-])c1ccc(N2CCN(S(=O)(=O)c3ccccc3[N+](=O)[O-])CC2)cc1NCc1cccnc1 | 5.0 | 6.0 | -8.3 | 1.4 | 18.6
CC(C)NC(=O)N(C)C[C@@H]1Oc2c(NS(=O)(=O)c3ccc(F)cc3)cccc2C(=O)N([C@@H](C)CO)C[C@@H]1C | / | / | / | / | 7.9
Cc1cc(=S)[nH]c2ccccc12 | -5.3 | 62.6* | 8.6 | 4.4 | /
O=C(O)CN1C(=O)/C(=C\c2ccccc2OCc2ccc(Cl)cc2Cl)SC1=S | -58.1 | 44.1* | 2.7 | 36.1 | 2.3
CCN1C(=O)/C(=C/c2cccs2)SC1=Nc1ccc(OC)cc1 | 34.1 | -0.2 | -13.4 | -18.8 | /
C[C@H](CO)N1C[C@H](C)[C@@H](CN(C)C(=O)Cc2ccccc2)OCCCC[C@H](C)Oc2ccc(NC(=O)Nc3ccccc3)cc2C1=O | / | / | / | / | 4.4
O=C(/C=C\c1ccc(-c2ccccc2)o1)c1ccccc1 | -61.7 | -13.9 | -32.7 | 59.7 | -21.5
COc1ccc(-c2nn(-c3ccccc3)cc2C(=O)NC(=S)NNC(=O)c2ccncc2)cc1 | 72.5* | 35.8 | 35.6 | 55.4 | -2.2
O=c1c2ccc(Cl)cc2nc(-c2cccc(C(F)(F)F)c2)n1O | 77.5* | 17.0 | 47.2 | 20.0 | /
SMILES | aSyn 5UTR inh | EBV LMP1 NFkB | TRPM1 prom inh | Shn3 3UTR inh | PAX8 inh HTS
Cc1ccc(S(=O)(=O)N(C)C[C@H]2OCCCC[C@@H](C)Oc3ccc(NC(=O)Nc4c(C)noc4C)cc3C(=O)N([C@@H](C)CO)C[C@H]2C)cc1 | / | / | / | / | -5.1
COc1cc(C(=O)Nc2ccc3c(c2)Cc2ccccc2-3)cc(OC)c1OC | -7.5 | 17.2 | -30.6 | 6.7 | 13.3
Nc1ccc2c(c1)C(=O)C(=O)c1ccccc1-2 | 129.7* | 85.6* | 107.0* | 96.8* | /
COC(=O)c1cccc(NC(=O)/C=C/c2ccc3c(c2)OCO3)c1 | 102.3* | 32.5 | 4.3 | 1.2 | -26.6
CCN(CC(=O)NC1CCS(=O)(=O)C1)S(=O)(=O)c1cc(Br)ccc1Br (configuration not stated) | 7.9 | -0.2 | 3.7 | -3.3 | 5.4
CCCCn1c(-c2nonc2NC(=O)c2ccccc2Cl)nc2ccccc21 | / | 32.1 | 16.9 | 89.3* | 21.5
N/C(=N\OC(=O)c1ccccc1)C(Cc1ccccc1)C(=O)NOC(=O)c1ccccc1 (configuration not stated) | / | -40.0 | 61.6* | 16.9 | /
CCOc1cc(/C=C/C(=O)Nc2ccc(C(=O)NCCN(CC)CC)cc2)ccc1OCC(C)C | ? | -18.7 | 83.2* | 37.1 | 78.3*
Cc1ccc(S(=O)(=O)N(C)C[C@@H]2OCCCC[C@@H](C)Oc3ccc(NS(=O)(=O)c4ccc(Cl)cc4)cc3C(=O)N([C@H](C)CO)C[C@H]2C)cc1 | / | / | / | / | 77.4*
Cc1ccc(S(=O)(=O)Nc2ccc3c(c2)C(=O)N([C@@H](C)CO)C[C@@H](C)[C@H](CN(C)Cc2ccccc2)OCCCC[C@H](C)O3)cc1 | / | / | / | / | 7.7
C[C@@H]1CCCCO[C@H](CN(C)C(=O)Nc2ccc(C(F)(F)F)cc2)[C@H](C)CN([C@@H](C)CO)C(=O)c2cc(NC(=O)Nc3ccccc3)ccc2O1 | / | / | / | / | 3.2
Cc1ccc(OCC(=O)Nc2ccc(S(=O)(=O)N(C)C3CCN(C)CC3)cc2)c(C)c1 | 4.0 | 0.4 | -11.1 | -16.0 | -1.6
COC(=O)/C(=C1/Oc2cc(C)oc(=O)c2S1)C(F)(F)F | -55.0 | -10.5 | 90.3* | 96.7* | /
COc1ccc(C2C(C(C)=O)=C(C)Nc3ncnn32)c(OC)c1OC (configuration not stated) | -6.7 | -20.7 | 8.4 | 0.8 | 13.3
Oc1ccccc1C(Nc1nccs1)c1ccc2cccnc2c1O (configuration not stated) | 76.9* | 5.4 | 18.6 | 93.1* | 58.7
O=P(CCCCCCCCCP(=O)(c1ccccc1)c1ccccc1)(c1ccccc1)c1ccccc1 | 39.8 | -3.2 | 40.6 | 88.4* | 80.3*
O=C1C=C(NCCc2cc(Br)c(O)c(Br)c2)C(=O)c2ncccc21 | / | 18.2 | 109.2* | 93.6* | 101.4*
CN1c2ccc(C3=CCCCC3)cc2[C@@H]2[C@@H](CCN2C(=O)C2CCCC2)[C@H]1CO | / | / | / | / | -13.2
CCCC#Cc1ccc([C@H]2[C@@H](CO)N(C(=O)C3CCCCC3)[C@H]2C#N)cc1 | / | / | / | / | 84.1*
CC(C)N(Cc1c(O)ccc2c(=O)c(-c3ccc(Cl)cc3)coc12)C(C)C | -17.3 | -0.2 | -20.3 | 9.8 | -17.6
C[C@@H]1C[C@@H]2OC(=O)[C@]3(C)[C@H]2[C@@H](OC3(C)O)[C@]2(C)C(=O)C=C[C@H]12 (some centres not stated) | -23.4 | -3.0 | -0.5 | -49.0 | -3.7

Bioassay records: PubChem BioAssay, Broad Institute
